# Measurements taken from PubChem BioAssay (NCATS).
# Records with an inconclusive call do not appear. A number with no mark means an inactive call. Activity calls are given as the source filed them. Calls follow the shape of the dose curve; as a rule, active = well fitted curve in the direction sought with a large enough effect; inconclusive = small, poorly fitted or top-dose-only effect, or another doubt; inactive = no such curve, though single readings can be large; an effect the other way counts as inactive or inconclusive.
# Key:
# [1] = Quantitative highthroughput screen to assess conditional lethalithy of NOMO1 cells grown in RPMI1640 with untreated serum (RPMI+s) (AID 1963876); also: nearly all actives have a fitted effect of over 35% in size; also: potency is read from the fitted curve at half-maximal effect;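 as to viability: 100% = DMSO wells and 0% = empty wells without cells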
# How it was run: (§1)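 Each medium arm—HPLM with 10% dialyzed FBS, or RPMI1640 with 5 mM glucose and 10% untreated or dialyzed FBS—was screened against an 11-point, 3-fold compound titration for 48 h at 37 °C, with CellTiter-Glo luminescence as endpoint.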
# [2] = Quantitative highthroughput screen to assess conditional lethalithy of SEM cells grown in RPMI1640 with unreated serum (RPMI+s) (AID 1963883); also: nearly all actives have a fitted effect of over 35% in size; also: potency is read from the fitted curve at half-maximal effect;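 as to viability: 100% = DMSO wells and 0% = empty wells without cells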
# How it was run: as §1
# [3] = Quantitative highthroughput screen to assess conditional lethalithy of NOMO1 cells grown in RPMI1640 with dialyzed fetal bovine serum (RPMI+ds) (AID 1963877); also: nearly all actives have a fitted effect of over 30% in size; also: potency is read from the fitted curve at half-maximal effect;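 as to viability: series mostly up to about 46 µM; 100% = DMSO control wells and 0% = empty wells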
# How it was run: as §1
# [4] = Quantitative highthroughput screen to assess conditional lethalithy of P12 Ichikawa cells grown in Human Plasma-Like Medium with dialyzed fetal bovine serum (HPLM+ds) (AID 1963879); conditions: Potency: viability; also: nearly all actives have a fitted effect of over 35% in size; also: potency is read from the fitted curve at half-maximal effect; as to viability: series mostly up to about 46 µM
# How it was run: as §1
# [5] = Quantitative highthroughput screen to assess conditional lethalithy of P12 Ichikawa cells grown in RPMI1640 with dialyzed fetal bovine serum (RPMI+ds) (AID 1963880); conditions: Potency: P12-Ichikawa viability; also: nearly all actives have a fitted effect of over 35% in size; also: potency is read from the fitted curve at half-maximal effect;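 as to viability: 100% = DMSO wells and 0% = empty wells on each plate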
# How it was run: as §1
# [6] = Quantitative highthroughput screen to assess conditional lethalithy of P12 Ichikawa cells grown in RPMI1640 with untreated serum (RPMI+s) (AID 1963881); conditions: Potency: viability; also: nearly all actives have a fitted effect of over 35% in size; also: potency is read from the fitted curve at half-maximal effect;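 as to viability: series mostly up to about 46 µM; 100% = DMSO wells and 0% = empty wells without cells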
# How it was run: as §1
# [7] = Quantitative highthroughput screen to assess conditional lethalithy of SEM cells grown in Human Plasma-Like Medium with dialyzed fetal bovine serum (HPLM+ds) (AID 1963882); also: nearly all actives have a fitted effect of over 35% in size; also: potency is read from the fitted curve at half-maximal effect; as to viability: series mostly up to about 46 µM
# How it was run: as §1
# [8] = Quantitative highthroughput screen to assess conditional lethalithy of SEM cells grown in RPMI1640 with dialyzed fetal bovine serum (RPMI+ds) (AID 1963884); also: nearly all actives have a fitted effect of over 35% in size; also: potency is read from the fitted curve at half-maximal effect;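 as to viability: series mostly up to about 46 µM; 100% = DMSO control wells and 0% = empty wells without cells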
# How it was run: as §1
# [9] = Quantitative highthroughput screen to assess conditional lethalithy of NOMO1 cells grown in Human Plasma-Like Medium with dialyzed fetal bovine serum (HPLM+ds) (AID 1963878)
# How it was run: as §1
# [10] = Cellular viability qHTS for adrenocortical cancer (ACC) cell line SW-13 (AID 1963989); conditions: SW-13 ACC cells viability, CellTiter-Glo, 48 h; activity (max response): stronger effect = lower value;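 also: cells grown in serum-free medium with ITS supplement; % is scaled to controls: 0 for no effect and ±100 for the full control effect; nearly all actives have a fitted effect of over 65% in size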
# How it was run: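 SW-13 cells in ITS-supplemented serum-free DMEM were plated overnight, then exposed for 48 h at 37C to compound titrations (up to 46 uM final). Viability was read by CellTiter-Glo luminescence; four-parameter logistic fits gave IC50 and efficacy.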
compound,measurement,setting,value
CC=CC[C@@H](C)C(=O)[C@H]1C(=O)N[C@@H](C(C)C)C(=O)N(C)CC(=O)N(C)[C@@H](CC(C)C)C(=O)N[C@@H](C(C)C)C(=O)N(C)[C@@H](CC(C)C)C(=O)N[C@@H](C)C(=O)N[C@H](C)C(=O)N(C)[C@@H](CC(C)C)C(=O)N(C)[C@@H](CC(C)C)C(=O)N(C)[C@@H](C(C)C)C(=O)N1C,Potency,[1],inactive
same,Potency,[2],14.8 µM (active)
CN(C)CCOc1ccc(-c2nc(-c3ccc4c(c3)CCC4=NO)c(-c3ccncc3)[nH]2)cc1,Potency,[3],18.7 µM (active)
CC(=O)C1=C(O)C=C2Oc3c(C(C)=O)c(O)c(C)c(O)c3C2(C)C1=O (stereo unspecified),Potency,[1],0.296 µM (active)
same,Potency,[4],1.48 µM (active)
same,Potency,[5],2.96 µM (active)
same,Potency,[6],1.32 µM (active)
same,Potency,[2],inactive
CCCNC(=O)[C@H]1O[C@H]1C(=O)N[C@H](C(=O)N1CCC[C@@H]1C(=O)OC)C(C)CC (stereo partly specified),Potency,[1],13.2 µM (active)
same,Potency,[5],16.6 µM (active)
same,Potency,[6],16.6 µM (active)
same,Potency,[7],20.9 µM (active)
same,Potency,[2],14.8 µM (active)
same,Potency,[8],16.6 µM (active)
Cc1ccccc1C(C(=O)NC1CCCC1)N(C(=O)Cn1cnc2ccccc21)c1cccc(F)c1 (stereo unspecified),Potency,[1],inactive
same,Potency,[4],inactive
same,Potency,[5],inactive
same,Potency,[6],inactive
same,Potency,[7],inactive
same,Potency,[8],inactive
CC1(C)O[C@@H]2C[C@@H]3[C@H]4C[C@@H](F)C5=CC(=O)C=C[C@]5(C)[C@@]4(F)[C@@H](O)C[C@]3(C)[C@]2(C(=O)CO)O1,Potency,[3],inactive
same,Potency,[9],inactive
COC[C@@H](c1ccc(C(F)(F)F)cc1)N1CCN(C2(C)CCN(C(=O)c3c(C)ncnc3C)CC2)C[C@H]1C,Potency,[1],2.35 µM (active)
same,Potency,[4],inactive
same,Potency,[6],inactive
same,activity (max response),[10],-14.2%
